Compound activity deposited in PubChem by National Center for Advancing Translational Sciences (NCATS).
Sampled rows, rich in hits. Any-hit rate of the full collection: about 3.6%.
ERK AVP block = qHTS Assay for Inhibitors of the ERK Signaling Pathway using a Homogeneous Screening Assay; HEK293-V1b, vasopressin-stimulated pERK AlphaScreen; Potency, µM (titrated, usually from 57.5 µM), for the others: top-dose activity, negative = inhibition, actives largely listed as inhibitors; 0.99% of 72,000 active; AID 995, 2007; note: % is set by controls: 0 for no effect and ±100 for the full control effect; nearly all actives have a fitted effect of over 55% in size
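HEK293 cells stably expressing V1b receptor, preincubated 30 min at 37 °C with compound, then stimulated 5 min with 25 nM vasopressin. Phospho-ERK by AlphaScreen SureFire after 5 h RT; normalized to DMSO and vasopressin; AC50 by Hill fit.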
HEK293 cAMP cs = qHTS Assay for Agonists of the Thyroid Stimulating Hormone Receptor: Activators of Intracellular cAMP Concentrations in Parental HEK 293. parental HEK293 CNG cAMP sensor, membrane potential fluorescence. Potency, µM (series often up to 57.1 µM), inactives show at the highest dose activation, most hits filed as activators. 2.5% of 73,000 active. AID 938, 2007; note: % of control where 0% means no effect; nearly all actives have a fitted effect of over 55% in size
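Parental HEK 293 cells stably expressing a cAMP-gated CNG channel were loaded with membrane potential dye containing 100 uM RO 20-1724 for 60 min. Compound added for 30 min; depolarization read as fluorescence intensity at 590 nm.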
CRE-bla Fsk = Cell signaling CRE-BLA (Fsk stim) | 2.5% of 71,000 active | Potency, µM (titrated, usually from 38.2 µM), for the others: at the top dose activity change, negative = inhibition, hits mostly activators | CHO CRE-bla reporter (cAMP response element driving beta-lactamase), forskolin EC10, beta-lactamase ratio | AID 662, 2007; active = well fitted activation curve with a large enough effect in the signal ratio, with a control signal flat, not every such curve was filed as active; inconclusive = small, poorly fitted or top-dose-only effect, or effect the other way, or a change in a side signal; the % refers to the signal ratio; note: % of control where 0% means no effect
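CRE-bla CHO cells stimulated with EC10 NKH 477 (water-soluble forskolin) and compound titrations, 3 h at 37C; beta-lactamase read with CCF4 after 2 h at room temperature. Activity from 460/530 nm emission ratio, AC50 values for positive or negative modulation.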
IkB signaling = IkB Signaling; ABC-DLBCL IkBa-CBG/CBR dual luciferase ratio, 4 h; response scale: scaled: untreated 0%, proteasome inhibitor 100%; 0.04% of 110,000 active; Potency, µM (highest dose often 57.1 µM), inactives show at the top dose IkBa stabilization activation; AID 445, 2006; active = well fitted curve in the direction sought with a large enough effect in the signal ratio, not every such curve was filed as active; inconclusive = small, poorly fitted or top-dose-only effect, or a change in a side signal; the % refers to the signal ratio;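 note: the direction sought is a rising ratio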
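Curves were fitted separately to fusion (green), unfused (red) and ratio luminescence, then classed by r2, magnitude and activity. Cells: OCI-Ly3, 4 h compound plus doxycycline at 37C; 10 uM MG-132 defined full response.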
TSHR agonist = qHTS Assay for Agonists of the Thyroid Stimulating Hormone Receptor; HEK293-CNG-TSHR cells (CNG channel as cAMP sensor), membrane potential dye, cAMP; AID 926, 2007; 0.48% of 73,000 active; Thyrotropin receptor (Homo sapiens), P16473; Potency, µM (top dose mostly 57.1 µM), without a hit: at the highest dose activation, most hits filed as activators; active = well fitted activation curve with a large enough effect in the main read-out, with a control signal flat, not every such curve was filed as active; inconclusive = small, poorly fitted or top-dose-only effect, or a change in a side signal; inactive = no such curve, though single readings can be large or run the other way; % of control where 0% means no effect;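 note: the control signal comes from parental cells without the receptor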
Target sequence (P16473 whole entry, looked up): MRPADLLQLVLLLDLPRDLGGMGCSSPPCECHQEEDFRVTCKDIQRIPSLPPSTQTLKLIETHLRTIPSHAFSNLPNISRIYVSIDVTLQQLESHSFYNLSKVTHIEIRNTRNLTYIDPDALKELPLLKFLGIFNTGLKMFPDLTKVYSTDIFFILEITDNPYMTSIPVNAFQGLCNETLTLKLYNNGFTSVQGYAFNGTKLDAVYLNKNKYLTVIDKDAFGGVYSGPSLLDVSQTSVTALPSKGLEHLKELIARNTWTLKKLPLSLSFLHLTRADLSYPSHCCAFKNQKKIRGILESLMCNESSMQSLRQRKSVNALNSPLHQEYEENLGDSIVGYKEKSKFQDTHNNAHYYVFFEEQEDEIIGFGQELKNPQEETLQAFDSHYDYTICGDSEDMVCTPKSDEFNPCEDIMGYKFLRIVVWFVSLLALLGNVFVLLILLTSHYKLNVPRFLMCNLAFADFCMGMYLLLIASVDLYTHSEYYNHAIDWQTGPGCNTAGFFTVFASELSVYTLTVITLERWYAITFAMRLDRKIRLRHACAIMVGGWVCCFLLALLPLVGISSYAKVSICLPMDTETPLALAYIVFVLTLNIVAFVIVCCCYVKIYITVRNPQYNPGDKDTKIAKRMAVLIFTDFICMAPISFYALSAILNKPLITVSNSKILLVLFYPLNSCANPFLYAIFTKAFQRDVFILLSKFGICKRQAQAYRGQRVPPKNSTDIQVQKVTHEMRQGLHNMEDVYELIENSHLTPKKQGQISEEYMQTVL
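cAMP rise detected as CNG-channel membrane depolarization by fluorescent dye (emission 590 nm), 30 min after compound, following 60 min dye loading containing 100 uM RO 20-1724 at room temperature. Cells: TSHR/CNG HEK 293, with parental CNG HEK 293 as control.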
An asterisk follows results filed as active; ? = inconclusive; . = not tested or not shown; ! = not active in a repeat; [ ] = remark or other dose. Unless noted, calls come from the whole dose curve; as a rule, active = well fitted curve in the direction sought with a large enough effect; inconclusive = small, poorly fitted or top-dose-only effect, or another doubt; inactive = no such curve, though single readings can be large; an effect the other way counts as inactive or inconclusive. Potency is the fitted concentration of half-maximal effect.

SMILES	ERK AVP block	HEK293 cAMP cs	CRE-bla Fsk	IkB signaling	TSHR agonist
O=C(Nc1cccc(C(F)(F)F)c1)Nc1ccc2snnc2c1	.	.	.	-1%	.
CCOC(=O)c1cc(C#N)c(N)nc1C	-29%	4%	10µM*	2%	4%
Cc1c(C(=O)Nc2ccc(F)cc2)oc2ccc(S(=O)(=O)N3CCC4(CC3)OCCO4)cc12	?	6%	1%	?	12%
CCC/C=C(\CCC)C(NC(=O)C(C)(C)C)c1ccc(C(=O)OC)cc1 (stereo unspecified)	16%	16µM*	-3%	.	?
O=C(c1ccncc1)N1CCC2(CC1)CN(c1ccccn1)C2	-20%	7.9µM*	-7%	-1%[11.4 µM]	?
CCOC(=O)c1c(-c2ccc(Br)cc2)csc1NC(=O)c1ccccc1F	.	.	.	1%	.
Cc1ccc(Cn2nnc3c(=O)n(Cc4cc(C)ccc4C)cnc32)cc1	-18%	3.2µM*	?	0%	?
Cc1cccn2c(=O)c3cc(C#N)c(=NC(=O)c4ccncc4)n(CCCOC(C)C)c3nc12	3%	1%	13µM*	-1%	-12%
CCOC(=O)c1ccc(Oc2cc(C)nc(SC)n2)cc1	9%	3.2µM*	?	1%	?
Cc1cccc(-n2c(=O)[nH]c3c(C(N)=O)nc(C(C)C)nc32)c1	-22%	11%	?	-1%	4%[11.4 µM]
CCS(=O)(=O)NCCc1csc(C)n1	-9%	-1%	-3%	-1%	1%[11.4 µM]
CC(C)c1cccc(C(C)C)c1NC1=NS(=O)(=O)c2ccccc21	.	.	.	3%	.
Nc1ncnc2nc(N3CCN(CCO)CC3)[nH]c12	3%[11.5 µM]	?	7%[7.6 µM]	0%[11.4 µM]	?
Cc1nc(NCC2CCCO2)c2oc3ccccc3c2n1 (stereo unspecified)	?	14%	?	-1%	7%
N=c1n(CCN2CCOCC2)c2ccccc2n1CC(O)COc1ccccc1 (stereo unspecified)	2%	?	-1%	1%	?
CC(=O)C1=C(C)NC(=O)NC1c1cccc(O)c1 (stereo unspecified)	-3%	12%	-12%	-4%	3%
CCC1CCCCN1C(=O)Cn1c(C(=O)OC)cc2sc(Cl)cc21 (stereo unspecified)	-3%	16µM*	5%	2%	?
c1ccc(Nc2nc(-c3ccc4c(c3)OCO4)nc3ccccc23)cc1	16µM*	5%	?	2%[11.4 µM]	.
C=CCn1c(N)c(C(=O)OCCC)c2nc3ccccc3nc21	-8%	8%	10µM*	2%	23%
CCCSc1nnc(-c2cccc(S(=O)(=O)N(C)C)c2)n1-c1cc(OC)ccc1OC	-2%	7.9µM*	12%	0%	?
COC(=O)C1=C(C)N(Cc2ccccc2)C2=C3C(=O)N(C)C(=O)C3[C@@](O)(C(=O)OC)C(=O)N2C1c1ccccc1 (stereo partly specified)	1%[11.5 µM]	3%[11.4 µM]	.	.	?
C=CCNc1nc2c(c(=O)[nH]c(=O)n2C)n1CCCCC	?	6%	?	0%	-4%
COC(=O)C1C(O)=C(C=NCC(C)N=CC2=C(O)C(C(=O)OC)C(C)(C)CC2=O)C(=O)CC1(C)C (stereo unspecified)	-1%	0%	13%	-1%	-5%
O=C(c1ccccc1OCc1ccccc1Br)N1CCN(c2ncccn2)CC1	?	16µM*	0%	0%	?
COC(=O)[C@@]1(Cc2ccccc2)[C@H]2c3cc(C(=O)N4CCCC4)n(CC4CC4)c3C[C@H]2CN1C(=O)c1ccccc1	-15%	2µM*	-15%	.	?
SMILES	ERK AVP block	HEK293 cAMP cs	CRE-bla Fsk	IkB signaling	TSHR agonist
c1csc(-c2csc3nc(CN4CCOCC4)nc(NCc4ccc5c(c4)OCO5)c23)c1	13%	13µM*	?	?	?
COC(=O)c1nnn(CC(=O)Nc2ccc(Br)c(C)c2)c1N	.	.	.	0%	.
Nc1ncnc2c1ncn2[C@@H]1O[C@@H](C(=O)NC2CC2)[C@H](O)[C@@H]1O	?	0.25µM*	-4%	?	?
Cc1nc(NCCCn2ccnc2)c2oc3ccccc3c2n1	?	12%	13µM*	-3%	9%
COC(=O)c1nc(NC(C)=O)n[nH]1	4%	0%	-13%	1%	-3%
O=C(NCCCN1CCN(c2ccccc2F)CC1)C1COc2ccccc2C1 (stereo unspecified)	.	.	.	-1%	.
N#Cc1c(-c2ccco2)cc(C2CC2)nc1SCC(=O)c1ccccc1	8%	?	3%	1%	?
Cc1cc(C(=O)OCc2nnc(-c3ccccc3)o2)c(C)n1-c1ccccc1	5%	13µM*	29%	?	?
COc1ccc(OC)c(CNC(=O)c2ccc(-c3nc(CSc4ccccc4)c(C)o3)cc2)c1	.	.	.	1%	.
Cc1cccc(C(=O)N(Cc2nc(-c3ccc(Cl)cc3)no2)C(C)C)c1	.	.	.	2%	.
COc1cc(OC)c(-c2nn3c(-c4ccco4)nnc3s2)cc1OC	?	-2%	3.2µM*	-1%	2%
N#Cc1ccc(-c2cccs2)nc1SCc1c(F)cccc1Cl	.	.	.	-3%	.
O=C(CSc1nnc(-c2ccccn2)n1Cc1ccco1)c1ccccc1	6%	9%	-4%	-2%	16%
O=C(NCc1ccc2c(c1)OCO2)C(c1ccco1)N(C(=O)c1csnn1)c1ccccc1 (stereo unspecified)	-1%	7%	?	0%	3.2µM*
CSCCC(Nc1ncnc2ccc(Br)cc12)C(=O)O (stereo unspecified)	-17%	2µM*	-6%	2%	?
CN(C)c1ccc(-c2ccc3ncnc(NCc4ccccc4)c3c2)cc1	13µM*	-53%	?	1%[11.4 µM]	?
COc1cccc(Cn2c(=O)c(-c3cccc(C#N)c3)nc3cnc(N4CCN(C)CC4)nc32)c1	37%	-78%	?	0%[11.4 µM]	?
O=C(NCCCN1CCCCCC1)[C@@H](c1ccccc1)C1CCCCC1	19%	16µM*	?	1%	?
CN(C)c1ccc(-c2cncnc2NCc2ccccc2)cc1	25µM*	-22%	?	1%[11.4 µM]	28%
CC(CCc1ccccc1)NC(=O)C1CCCN(C(=O)c2cc3sccc3n2C)C1 (stereo unspecified)	25µM*	?	-19%	?	?
Cc1[nH]nc2c1C(C(C)C)C(C#N)=C(N)O2 (stereo unspecified)	-18%	8%	-13%	?	-9%
O=C(Nc1ccc2nc(-c3cccs3)c(-c3cccs3)nc2c1)N1CCOCC1	-25%	8%	10µM*	?	2%
CC(C)=CCC/C(C)=C/COc1c2ccoc2cc2oc(=O)ccc12	.	13µM*	?	1%[11.4 µM]	?
Cn1c(C(=O)Nc2ccc3c(c2)OCCO3)cc2c(=O)n(C)c3ccccc3c21	-27%	0%	0.4µM*	9%	6%
CCn1c(=O)c(C(=O)NCc2ccc(OC)cc2)c(O)c2ccccc21	66%	3%	?	1%	7%
C=CCn1cnc2c(c1=O)c1nc3ccccc3nc1n2/N=C/c1cc(OC)c(OC)c(OC)c1	-15%	-14%	1.6µM*	-2%	-8%
